Measured values reported in PubChem BioAssay (Tox21).
Results filed as inconclusive are left out. A number with no mark means an inactive call. The source made the active and inactive calls. The call rests on the fitted dose curve; in most records, active means well fitted cell-killing curve with a large enough effect in the repeat runs; inconclusive means weak or mixed curves, or effect the other way; inactive means flat fitted curve, though single readings scatter.
On the % scale 0 is the no-effect control and ±100 the full control effect; potency means the concentration at half of the fitted maximal effect.

Assay: qHTS RealTime-Glo MT Cell Viability Assay in HEK293 cells - 40 hour (AID 1224874); further: nearly all actives have a fitted effect of over 50% in size
Details: RealTime-Glo luminescence; max response: stronger effect = lower value
Excerpt: U.S. Tox21 Program National Center for Advancing Translational Sciences [NCATS] NIH Chemical Genomics Center [NCGC] U.S. Environmental Protection Agency [EPA] National Institutes of Environmental Health Sciences [NIEHS] National Toxicology Program [NTP] U.S. Food and Drug Administration [FDA] Tox21 Assay Overview: Measure of cell viability is critical in the cell-base assay. Analysis of cell viability is necessary for the characterization of cell responses to cytotoxic drugs and environmental stress. A RealTime-Glo MT Cell Viability Assay to monitor cell viability in real time of continues cell culture during 40 hours of compound treatment was used to screen Tox21 10K library compounds in Hek293 cells. The RealTime-Glo MT Cell Viability Assay is a nonlytic, homogeneous, bioluminescent method to measure cell viability in real time using a simple, plate-based method. The assay involves adding NanoLuc luciferase and a cell-permeant prosubstrate to cells in culture. Viable cells reduce the proprietary prosubstrate to generate a substrate for NanoLuc luciferase. This substrate diffuses from cells into the surrounding culture medium, where it is rapidly used by the NanoLuc Enzyme to produce a luminescent signal. The signal correlates with the number of viable cells, making the assay well suited for cytotoxicity studies.
Tox21 Assay Protocol Summary: The mixture of Hek293 cell suspension and reagents were dispensed at 600cells/6 ul/well in 1536-well tissue culture treated black solid bottom plates using a Multidrop dispenser. After the assay plates were incubated at a 37 C/5% CO2 incubator for 5 hours, 23 nL of compounds dissolved in DMSO, positive and negative controls was transferred to the assay plate by a pintool work station. The plates were incubated at 37 C for 40 hours. The luminescence intensity were measured at 0h, 8h, 16h, 24h, 32h and 40h time points using ViewLux plate reader during compound treatment.
For `C[C@]12CC[C@@H]3c4ccc(O)cc4CC[C@H]3[C@@H]1CC[C@@H]2OC(=O)CCC1CCCC1`, the Potency was 43.6 µM (active).
`OC(CCN1CCCC1)(c1ccccc1)C1CCCCC1` (stereo not given) showed a max response of -3.9%.
Work on `CCN(CC)CCNC(=O)COc1ccc(OC)cc1` yielded a max response of 13.7%.
Compound `Oc1cc2c(cc1O)[C@H]1c3ccc(O)c(O)c3OC[C@@]1(O)C2` has a max response of -26.5%.
Work on `CCCCCCCC/C=C\CCCCCCCCO` yielded a max response of 15%.
In the case of `Oc1cccc(Nc2ccccc2)c1`, the Potency was 12.8 µM (active).
Work on `Cc1ccccc1N=C(N)Nc1ccccc1C` yielded a max response of -12.1%.
In the case of `Cc1ccc2c(Br)cc(Br)c(O)c2n1`, the Potency was 5.35 µM (active).
Work on `O=C1c2ccccc2C(=O)C1(O)O` yielded a max response of -22.4%.
With `O=[N+]([O-])c1ccc(O/N=C/c2cc(Br)c(O)c(Br)c2)c([N+](=O)[O-])c1` the Potency was 43.4 µM (active).
In the case of `CN1C[C@H](C(=O)N[C@]2(C)O[C@@]3(O)[C@@H]4CCCN4C(=O)[C@H](Cc4ccccc4)N3C2=O)C[C@@H]2c3cccc4[nH]cc(c34)C[C@H]21`, the Potency was 12 µM (active).
`FC(F)(F)c1ccccc1Cl` gave a max response of -1.41%.
For `CCC(=O)OC`, the max response was 4.28%.
With `CCOC(=O)c1ccc(I)cc1` the max response was -24.8%.
With `CN1CCCC(n2nc(Cc3ccc(Cl)cc3)c3ccccc3c2=O)CC1` (stereo not given) the Potency was 9.52 µM (active).
For `CCn1cc(C(=O)O)c(=O)c2cc(F)c(N3CCNCC3)cc21`, the max response was 11.4%.
With `CCC(C)COC(C)=O` (stereo not given) the max response was 12%.
With `CCc1ccccc1` the max response was 10.2%.
For `CC1CC(OC(=O)C(O)c2ccccc2)CC(C)(C)N1C` (stereo not given), the max response was 0.136%.
With `CCOC(=O)/C=C/C(=O)OCC` the max response was 11.5%.
In the case of `CC(=O)OCC[N+](C)(C)C`, the max response was 1.87%.
`CN(C)CCN1C(=O)c2ccccc2N(C)c2ccccc21` gave a max response of -6.83%.
Work on `O=C(OC(=O)c1ccccc1)c1ccccc1` yielded a max response of 6.21%.
`CC(CN(C)C)C(C)(O)Cc1ccc(Cl)cc1` (stereo not given) gave a max response of -0.684%.
`C(=C\c1ccccc1)/c1ccccc1` gave a max response of 7.61%.
Work on `O=C(O)CCCCCCCCCCCBr` yielded a max response of -7.89%.
For `N#CCCN(CCO)CCO`, the max response was 0.524%.
In the case of `Cc1cc(C)cc(N)c1`, the max response was -4.23%.
For `CC(=O)Nc1cc(S(=O)(=O)O)cc2cc(S(=O)(=O)O)c(N=Nc3ccccc3)c(O)c12`, the max response was -17.9%.
Compound `CC1(C)[C@@H](OC(=O)CCC(=O)O)CC[C@]2(C)[C@H]3C(=O)C=C4[C@@H]5C[C@@](C)(C(=O)O)CC[C@]5(C)CC[C@@]4(C)[C@]3(C)CC[C@@H]12` has a max response of 10.8%.
In the case of `O=C1NC(=O)c2cc([N+](=O)[O-])ccc21`, the max response was 2.79%.
For `CCCCCCCCCCCCCCN(CCO)CCO`, the Potency was 19.5 µM (active).
For `C[C@@H](O)[C@H]1C(=O)N2C(C(=O)O)=C([C@H]3CCCO3)S[C@H]12`, the max response was 5.96%.
With `COc1ccccc1Oc1c(NS(=O)(=O)c2ccc(C(C)(C)C)cc2)nc(-c2ncccn2)nc1OCCO` the max response was -19.3%.
For `O=c1[nH]ncc2ccccc12`, the max response was 6.19%.
Compound `C=C/C(C)=C/C/C=C(\C)CCC=C(C)C` has a max response of -7.52%.
`CC(=O)N/N=C/c1ccc([N+](=O)[O-])o1` showed a max response of 8%.
`COC(=O)CCS` showed a max response of 21.6%.
In the case of `C/C=C(/C(=C/C)c1ccc(O)cc1)c1ccc(O)cc1`, the Potency was 19 µM (active).
For `CCCCN(CCN(CCCC)C(=O)N1CCOCC1)C(=O)N1CCOCC1`, the max response was -14%.
